“And” between values parts separate entries of the source, which are not always exact repeats. Identical values can stand only once. Compounds without any hit were thinned out: in the full panel of roughly 83,000, 20% have a hit.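 Step 1: grow cells in 96-well plates. Step 2: add test compound at a single concentration. Step 3: incubate 48 h. Step 4: record percent growth.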 Values without a mark were called inactive. The source made the active and inactive calls. How the source made its calls: active means growth percent below 10; inactive means the rest.

The subject of the assay is MDA-MB-468 breast. As to the kind of experiment: NCI-60 one-dose screen, 48 h (100 = growth as untreated, 0 = no growth, -100 = all killed). The conditions noted are these: 10 µM unless noted.
`CCCCCc1cc[n+](CC(=O)c2ccccc2)cc1`: the growth is 86.9% and 76%.

Regarding `N#Cc1c(C(F)(F)F)cc(Nc2ccc3nc(NCCN4CCCC4)oc3c2)n2c1nc1ccccc12`, the growth was 34.1%.

In the case of `Cc1cc(-c2nnc(/C=C/c3ccc4c(c3)OCO4)o2)n[nH]1`, the growth is 54%.

`COc1cc(C2CC(c3cccc(Nc4ccnc5cc(Cl)ccc45)c3)=NN2c2ccccc2)cc(OC)c1OC` (centres undefined): the growth is 82.1%.

Turning to `N#Cc1c(-c2ccccc2)c(C#N)c2c(C#N)c(N)nn2c1N`, the growth was 25.9%.

For the compound `Cc1cc(N(CCCNc2ccnc3cc(Cl)ccc23)Cc2ccccn2)nc(N2CCCC2)n1`, the growth was 88.3%.

With `CCOC(=O)c1c(C)nc2c(c1N)CC(=O)N2Cc1cc(OC)c(OC)c(OC)c1`, the growth was -4.22% (active).

`CC(C)C1=NOC(=O)C1=Cc1cn(-c2ccccc2)nc1-c1ccc(Br)cc1`: the growth was 92.2%.

Turning to `CC12CCC3C(=CCc4cc(O)ccc43)C1CCC2=O` (centres undefined), the growth was 96.9%.

With `O=C(Nc1ccc(-n2ccc3c(NC(=O)c4ccccc4)nccc32)cc1)c1cccc(C(F)(F)F)c1`, the growth was 16.8%.

For the compound `COc1ccc(CN2C(=O)/C(=C\c3cc(OC)c(OC)c(OC)c3)c3cc(OC)ccc32)cc1`, the growth is 14%.

Turning to `COc1cnc2c(c1)C(=O)c1c-2n(CCCN2CCCC2)c(=O)c2cc(F)ccc12`, the growth is -29.5% (active).

As for `Nc1c(C(=O)c2ccccc2)sc2nc(-c3cccs3)ccc12`, the growth was 3.08% (active).

Take `O=[N+]([O-])c1cccc(-c2nc3sccn3c2-c2ccnc(NCCCNS(=O)(=O)c3ccc(Cl)cc3)n2)c1`: the growth was 13.1%.

(Values after PubChem BioAssay (NCI).)
